Source: PubChem BioAssay (NCI)
About 83,000 compounds went through this panel and 20% of them were active in at least one assay; those are over-represented in the sample as a whole.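 For each line, cells grew in 96-well plates with the test compound present at a single concentration for 48 hours.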 Active and inactive are the calls of the source. Rule for the calls: active = growth percent below 10; inactive = the rest.

What follows are molecules tested on SN12C renal (assay: NCI-60 one-dose screen, 48 h (100 = growth as untreated, 0 = no growth, -100 = all killed)). Details: 10 µM unless noted.
In the case of `OCCn1cc(-c2nc3ccc4[nH]ncc4c3c3c2CCCC3)cn1`, the growth was 36.7% (inactive).
`O=C1Nc2cc(-c3ccc(NS(=O)(=O)c4ccc([N+](=O)[O-])cc4)cc3)ccc2/C1=C/c1ccc[nH]1` was tested, and the growth was -17.7% (active).
With `O=C(Cn1c(-c2ccccc2)nc2ccccc21)N=Nc1c(O)[nH]c2ccc(Br)cc12` the growth was 1.91% (active).
With `Cc1nc2sccn2c1-c1nnc(SCc2ccccc2)o1` the growth was 86.6% (inactive).
With `CCC1(OC(=O)c2ccccc2SSCCOC(=O)CCCCC2SCC3NC(=O)NC32)C(=O)OCc2c1cc1n(c2=O)Cc2cc3ccccc3nc2-1` (stereo unspecified) the growth was 32.3% (inactive).
For `C=CC(=O)Nc1ccc(C(=O)/C=C/c2ccc(N(C)C)cc2)c(O)c1`, the growth was 5.34% (active).
In the case of `COc1ccc(C(=O)c2cc(C(C)=O)c3c(C)cc(C)cn23)cc1`, the growth was 55% (inactive).
In the case of `Cc1ccc(S(=O)(=O)N(CCn2ccnc2[N+](=O)[O-])CCn2ccnc2[N+](=O)[O-])cc1`, the growth was 105% (inactive).
With `Cc1ccc(S(=O)(=O)Nc2ccc(-c3ccc4c(c3)NC(=O)/C4=C\c3ccc[nH]3)cc2)cc1` the growth was 85.8% (inactive).
For `COc1ccc2c(c1)C(=O)N(C)C2C1c2c(cc3c(c2OC)OCO3)CCN1C` (stereo unspecified), the growth was 76.9% (inactive).
In the case of `Cc1ccc(C2CC(c3ccc(NC(=O)Nc4ccccc4)cc3)=NN2c2ccc(S(N)(=O)=O)cc2)cc1` (stereo unspecified), the growth was -91.6% (active).
`COC(=O)c1cc(C(=O)C(Br)Br)n2c1ccc1c3ccccc3ccc12` was tested, and the growth was 53.3% (inactive).
For `COc1ccc2c(c1)N=c1c-2cc2c(O)[nH]c(=S)n2c1=O`, the growth was 35.6% (inactive).
With `O=Cc1cncc(-c2ccc3ncnc(N4CCc5cc(F)c(Cl)cc54)c3c2)c1` the growth was 23.2% (inactive).
With `CC1=C(C(=O)OC(C)C)C(c2ccc(O)cc2)NC(=O)N1` (stereo unspecified) the growth was 106% (inactive).
For `COC(=O)CSC1=C(C)C(=O)C(OC)=C(OC)C1=O`, the growth was 96.2% (inactive).
For `O=C1Nc2ccccc2/C1=C/C(=O)c1cc2ccccc2oc1=O`, the growth was 99.3% (inactive).
In the case of `COC(=O)c1ccc(-c2c(-c3ccccc3)c(F)c3oc(C(=O)OC)c(N)c3c2-c2ccccc2)cc1`, the growth was 98.1% (inactive).
`COc1cc(-c2ccc3ncnc(N4CCc5ccc(Cl)cc54)c3c2)cnc1Cl` was tested, and the growth was 26.9% (inactive).
In the case of `Oc1cncc(-c2ccc3ncnc(N4CCc5cc(F)c(Cl)cc54)c3c2)c1`, the growth was 44.2% (inactive).
For `Nc1cc(-c2c[nH]c3ccc(F)cc23)nc2cc(-c3c[nH]c4ccccc34)nn12`, the growth was 41.2% (inactive).
For `C/C(=N\Nc1ccc(S(N)(=O)=O)cc1)c1cnn(-c2cc(=O)[nH]c3ccc(Br)cc23)c1C`, the growth was 61.2% (inactive).
For `O=C(Cn1c(-c2ccccc2)nc2ccccc21)N=Nc1c(O)[nH]c2ccc(Cl)cc12`, the growth was 5.72% (active).
In the case of `COC(=O)c1c(C(=O)OC)c2ccc3c4ccccc4ccc3n2c1C(=O)OC`, the growth was 95.6% (inactive).
In the case of `COc1sc(/C=N/NC(=O)c2[nH]c3ccc(Br)cc3c2-c2ccccc2)cc1Br`, the growth was 5.93% (active).
With `O=C(NNC(=O)c1ccc(OCc2nc3ccc(Cl)cc3[nH]2)cc1)Nc1ccc(Cl)c(Cl)c1` the growth was 76.7% (inactive).
For `COc1ccc(NC(=O)CSc2nnc(-c3ccc(-c4nc5ccc(Cl)cc5[nH]4)cc3)o2)cc1`, the growth was 6.13% (active).
`O=C1Nc2ccc(F)cc2/C1=C/C(=O)c1cc2ccccc2oc1=O` was tested, and the growth was 104% (inactive).
In the case of `Cn1cc(-c2cc(N)n3nc(-c4c[nH]c5ccccc45)cc3n2)c2ccccc21`, the growth was -85.5% (active).
For `COc1nc(N)ncc1-c1ccc2ncnc(N3CCc4cc(F)c(Cl)cc43)c2c1`, the growth was -40.9% (active).
In the case of `CN1CCN(C(=O)Oc2cc3c(c4ccccc24)[C@H](CCl)CN3C(=O)c2cc3cc(OCCCN4CCC4)ccc3[nH]2)[C@@H]2CSSC[C@H]21`, the growth was -75.8% (active).
With `COc1ccc2[nH]cc(-c3cc4nc(-c5cn(C)c6ncccc56)cc(N)n4n3)c2c1` the growth was 26.2% (inactive).
For `COc1ccc(N=Nc2c(N)nn3c(-c4ccc(OC)c(OC)c4)ccnc23)cc1`, the growth was 88.5% (inactive).
In the case of `Cc1ccc2nc(NC(=O)Nc3cccc(Cl)c3)sc2c1`, the growth was 103% (inactive).
`COc1ccc(Nc2ncnc3sc4c(c23)CCN(Cc2ccccc2)C4)cc1` was tested, and the growth was 85.4% (inactive).
With `O=C1/C(=C/C=C/c2ccco2)SC(=S)N1CC(=S)C1C=CS(=O)(=O)C1` (stereo unspecified) the growth was 81.2% (inactive).
With `CC1=C(C(=O)OCc2ccccc2)C(c2cccc3ccccc23)n2c(nc3ccccc32)N1` (stereo unspecified) the growth was 30.6% (inactive).
For `CN(C)c1nc(NCCNS(=O)(=O)c2ccc(C(=O)/C=C/c3ccccc3)cc2)nc(N2CCOCC2)n1`, the growth was 79.8% (inactive).

These molecules were tested on UO-31 renal in the same assay as above. Details: 10 µM unless noted.
`OCCn1cc(-c2nc3ccc4[nH]ncc4c3c3c2CCCC3)cn1` was tested, and the growth was 22.3% (inactive).
In the case of `O=C1Nc2cc(-c3ccc(NS(=O)(=O)c4ccc([N+](=O)[O-])cc4)cc3)ccc2/C1=C/c1ccc[nH]1`, the growth was 34.9% (inactive).
For `O=C(Cn1c(-c2ccccc2)nc2ccccc21)N=Nc1c(O)[nH]c2ccc(Br)cc12`, the growth was -47.5% (active).
For `Cc1nc2sccn2c1-c1nnc(SCc2ccccc2)o1`, the growth was 74.2% (inactive).
With `CCC1(OC(=O)c2ccccc2SSCCOC(=O)CCCCC2SCC3NC(=O)NC32)C(=O)OCc2c1cc1n(c2=O)Cc2cc3ccccc3nc2-1` (stereo unspecified) the growth was 38.4% (inactive).
In the case of `C=CC(=O)Nc1ccc(C(=O)/C=C/c2ccc(N(C)C)cc2)c(O)c1`, the growth was 1.04% (active).
For `COc1ccc(C(=O)c2cc(C(C)=O)c3c(C)cc(C)cn23)cc1`, the growth was 67.5% (inactive).
With `Cc1ccc(S(=O)(=O)N(CCn2ccnc2[N+](=O)[O-])CCn2ccnc2[N+](=O)[O-])cc1` the growth was 76.4% (inactive).
In the case of `Cc1ccc(S(=O)(=O)Nc2ccc(-c3ccc4c(c3)NC(=O)/C4=C\c3ccc[nH]3)cc2)cc1`, the growth was 93.9% (inactive).
`COc1ccc2c(c1)C(=O)N(C)C2C1c2c(cc3c(c2OC)OCO3)CCN1C` (stereo unspecified) was tested, and the growth was 49.4% (inactive).
`Cc1ccc(C2CC(c3ccc(NC(=O)Nc4ccccc4)cc3)=NN2c2ccc(S(N)(=O)=O)cc2)cc1` (stereo unspecified) was tested, and the growth was -100% (active).
With `COC(=O)c1cc(C(=O)C(Br)Br)n2c1ccc1c3ccccc3ccc12` the growth was 37.8% (inactive).
With `COc1ccc2c(c1)N=c1c-2cc2c(O)[nH]c(=S)n2c1=O` the growth was 47.8% (inactive).
In the case of `O=Cc1cncc(-c2ccc3ncnc(N4CCc5cc(F)c(Cl)cc54)c3c2)c1`, the growth was 10.7% (inactive).
With `CC1=C(C(=O)OC(C)C)C(c2ccc(O)cc2)NC(=O)N1` (stereo unspecified) the growth was 92.2% (inactive).
In the case of `COC(=O)CSC1=C(C)C(=O)C(OC)=C(OC)C1=O`, the growth was 80.7% (inactive).
`O=C1Nc2ccccc2/C1=C/C(=O)c1cc2ccccc2oc1=O` was tested, and the growth was 45.8% (inactive).
`COC(=O)c1ccc(-c2c(-c3ccccc3)c(F)c3oc(C(=O)OC)c(N)c3c2-c2ccccc2)cc1` was tested, and the growth was 88.6% (inactive).
For `COc1cc(-c2ccc3ncnc(N4CCc5ccc(Cl)cc54)c3c2)cnc1Cl`, the growth was 5.14% (active).
In the case of `Oc1cncc(-c2ccc3ncnc(N4CCc5cc(F)c(Cl)cc54)c3c2)c1`, the growth was 35.7% (inactive).
For `Nc1cc(-c2c[nH]c3ccc(F)cc23)nc2cc(-c3c[nH]c4ccccc34)nn12`, the growth was 21.7% (inactive).
For `C/C(=N\Nc1ccc(S(N)(=O)=O)cc1)c1cnn(-c2cc(=O)[nH]c3ccc(Br)cc23)c1C`, the growth was 54.8% (inactive).
With `O=C(Cn1c(-c2ccccc2)nc2ccccc21)N=Nc1c(O)[nH]c2ccc(Cl)cc12` the growth was 1.39% (active).
`COC(=O)c1c(C(=O)OC)c2ccc3c4ccccc4ccc3n2c1C(=O)OC` was tested, and the growth was 87.8% (inactive).
With `COc1sc(/C=N/NC(=O)c2[nH]c3ccc(Br)cc3c2-c2ccccc2)cc1Br` the growth was 31.1% (inactive).
`O=C(NNC(=O)c1ccc(OCc2nc3ccc(Cl)cc3[nH]2)cc1)Nc1ccc(Cl)c(Cl)c1` was tested, and the growth was 84.7% (inactive).
`COc1ccc(NC(=O)CSc2nnc(-c3ccc(-c4nc5ccc(Cl)cc5[nH]4)cc3)o2)cc1` was tested, and the growth was 71.4% (inactive).
For `O=C1Nc2ccc(F)cc2/C1=C/C(=O)c1cc2ccccc2oc1=O`, the growth was 62.1% (inactive).
`Cn1cc(-c2cc(N)n3nc(-c4c[nH]c5ccccc45)cc3n2)c2ccccc21` was tested, and the growth was -83.5% (active).
`COc1nc(N)ncc1-c1ccc2ncnc(N3CCc4cc(F)c(Cl)cc43)c2c1` was tested, and the growth was -32.4% (active).
`CN1CCN(C(=O)Oc2cc3c(c4ccccc24)[C@H](CCl)CN3C(=O)c2cc3cc(OCCCN4CCC4)ccc3[nH]2)[C@@H]2CSSC[C@H]21` was tested, and the growth was -0.968% (active).
In the case of `COc1ccc2[nH]cc(-c3cc4nc(-c5cn(C)c6ncccc56)cc(N)n4n3)c2c1`, the growth was 12.3% (inactive).
`COc1ccc(N=Nc2c(N)nn3c(-c4ccc(OC)c(OC)c4)ccnc23)cc1` was tested, and the growth was 108% (inactive).
For `Cc1ccc2nc(NC(=O)Nc3cccc(Cl)c3)sc2c1`, the growth was 82% (inactive).
With `COc1ccc(Nc2ncnc3sc4c(c23)CCN(Cc2ccccc2)C4)cc1` the growth was 49% (inactive).
With `O=C1/C(=C/C=C/c2ccco2)SC(=S)N1CC(=S)C1C=CS(=O)(=O)C1` (stereo unspecified) the growth was 84.1% (inactive).
In the case of `CC1=C(C(=O)OCc2ccccc2)C(c2cccc3ccccc23)n2c(nc3ccccc32)N1` (stereo unspecified), the growth was 34.2% (inactive).
For `CN(C)c1nc(NCCNS(=O)(=O)c2ccc(C(=O)/C=C/c3ccccc3)cc2)nc(N2CCOCC2)n1`, the growth was 70.9% (inactive).
